# Rows were chosen to be rich in hits. Some 0.44% of all compounds tested hit in one or more screens of this group.
# EPAC2 agonist – agonists of human EPAC2 (RAPGEF4). Q8WZA2. EPAC2 activation, biochemical qHTS; response scale: 100% = 6.5 mM cAMP response. Potency, µM (doses to about 154 µM), for the others: at the highest dose activation, most hits filed as activators. 360,000 tested, 0.079% active. AID 720711; further: nearly all actives have a fitted effect of over 50% in size
#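 Compounds were titrated in qHTS against a Rap1B-BODIPY-GDP (250 nM) complex with EPAC2 (100 nM) and GDP (50 uM). BODIPY-GDP release tracked at 480/540 nm over 30 min at room temperature, normalized to 6.5 mM cAMP.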
# EPAC1 antagonist – EPAC1 (human) antagonism | 360,000 tested, 0.14% active | Potency, µM (highest dose often 115 µM), inactives show at the top dose activity change, negative = inhibition, most hits filed as inhibitors | AID 720709 | O95398 | EPAC1 GEF assay, Rap1b-BODIPY-GDP exchange fluorescence;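 further: plate controls were vehicle for no effect and positive control for full effect; nearly all actives have a fitted effect of over 50% in size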
# EPAC1 ag – EPAC1 (human) agonism; EPAC1 agonist qHTS, biochemical assay; response scale: 100% = response to 6.5 mM cAMP; Potency, µM (series often up to 154 µM), inactives show at the highest dose activation, hits mostly activators; O95398; 360,000 tested, 0.073% active; further: nearly all actives have a fitted effect of over 60% in size
#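 Normalized to 6.5 mM cAMP, activity reflects EPAC1-catalysed release of BODIPY-GDP from Rap1B, followed kinetically over 30 min at 480 nm excitation, 540 nm emission. Reaction contained 100 nM EPAC1, 250 nM Rap1B-BODIPY-GDP, 50 uM GDP.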
# USP1-UAF1 inh – USP1/UAF1 (human) deubiquitinase inhibition; recombinant USP1/UAF1, Ub-Rhodamine cleavage fluorescence; Potency, µM (titrated, usually from 57.1 µM), for inactives: at the top dose activity change, negative = inhibition, usual class: inhibitors; 390,000 tested, 0.23% active; AID 743255; further: on the % scale 0 is the no-effect control and ±100 the full control effect; nearly all actives have a fitted effect of over 60% in size
#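 In this screen, compounds sit with the deubiquitinase complex (1nM) for 15 min at room temperature before Ub-Rho is added at 150nM final. Fluorescence rise is then followed for 6 reads every 60 seconds.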
# EPAC2 antag – blocks human EPAC2 exchange factor | Q8WZA2 | EPAC2 GEF exchange of Rap1B-BODIPY-GDP, fluorescence | Potency, µM (doses to about 114 µM), for inactives: top-dose activity, negative = inhibition, hits mostly inhibitors | 360,000 tested, 0.18% active | AID 720708; further: on the % scale 0 is the no-effect control and ±100 the full control effect; nearly all actives have a fitted effect of over 45% in size
# An asterisk follows results filed as active; ? = inconclusive; . = no result shown; [ ] = remark or other dose. The call rests on the fitted dose curve; in most records, active means well fitted curve in the direction sought with a large enough effect; inconclusive means small, poorly fitted or top-dose-only effect, or another doubt; inactive means no such curve, though single readings can be large; an effect the other way counts as inactive or inconclusive. Potency means the concentration at half of the fitted maximal effect.
SMILES,EPAC2 agonist,EPAC1 antagonist,EPAC1 ag,USP1-UAF1 inh,EPAC2 antag
CC1=CCC[C@@H]2[C@@](C)(CC/C(C)=C/C(=O)O)[C@H](C)CC[C@@]12C,-9%,?,-19%,?,32µM*
CCN(CC)c1ccc2c(-c3ccc(S(=O)(=O)O)cc3S(=O)(=O)[O-])c3ccc(=[N+](CC)CC)cc-3oc2c1,?,32%,63µM*,32µM*,?
OCC[n+]1ccc(/C=C/c2c[nH]c3ccccc23)cc1,?,29%,?,28µM*,67%
O=C(Oc1ccccc1F)c1nc(SCc2ccc(F)cc2)ncc1Cl,.,.,.,3%,.
CCC(=O)C1=C(c2ccc(F)cc2)N(C(=O)CC)n2c(nnc2-c2ccc(OC)cc2)S1,.,.,.,-8%,.
COc1cc(/C=C2\Oc3cc(O)ccc3C2=O)ccc1O,22%,3%,13%,28µM*,11%
CC(=O)Nc1ccc(S(=O)(=O)NCCc2csc3nc(-c4cccc(C)c4)nn23)cc1,.,.,.,-22%,.
COc1cc(NC(=O)c2ccnc(N)c2)cc(C(=O)Nc2cccc(C(F)(F)F)c2)c1,4%,71µM*,-4%,-21%,-7%
CCN(CC)S(=O)(=O)c1ccc(Cl)c(OC)c1,3%,-9%,4%,1%,0%[57.1 µM]
CCOc1ccc(C(=O)Nc2ccc3oc(-c4ccc(C)cc4C)nc3c2)cc1Br,.,.,.,4%,.
CN1CCN(c2nc(-c3cccs3)cs2)CC1,1%,-4%,7%,-3%,-5%
O=C(CN1C(=O)/C(=C2/SC(=S)N(CCS(=O)(=O)O)C2=O)c2ccccc21)Nc1cccc(C(F)(F)F)c1,-6%,40µM*,0%,-5%,56µM*
O=C1C(SCCO)=C(SCCO)C(=O)c2ccccc21,6%,?,-3%,6.3µM*,4%
CC(C)c1nnc(N2C(=O)C(O)=C(C(=O)c3cccs3)C2c2ccccc2)s1 (configuration not stated),-12%,3%,-10%,-12%,0%
CCCn1c(=O)c2sccc2n2c(CCCC(=O)Nc3ccc(C)c(F)c3)nnc12,.,.,.,-7%,.
CN1C(=O)/C(=C\c2ccc(N(C)C)cc2)OC1=S,-5%,23%,89µM*,?,3%
Oc1ccc(N=Cc2ccc(O)c(O)c2)cc1,5%,40µM*,21%,7.9µM*,?
CC(C)N=c1scc(-c2ccco2)n1/N=C/c1ccc(O)c(O)c1,?,?,22%,-21%,-25%
COc1ccc2c(Cl)c(C(=O)N/N=C/c3ccc4c(c3)OCO4)sc2c1,2%,-1%,3%,-26%,-2%
CC1CCN(S(=O)(=O)c2ccc3c(c2)N(CC(=O)NCCc2ccc(Cl)cc2)C(=O)CO3)CC1,.,.,.,-27%,.
CCC(=O)N1CCc2cc(OC)c(OC)cc2C1COc1ccccc1OC (configuration not stated),-1%,16%,10%,2%,45µM*
Nc1c(S(=O)(=O)O)cc(NC(=O)c2ccccc2)c2c1C(=O)c1ccccc1C2=O,0%,?,-4%,-18%,40µM*
CCN(CC)c1ccc2cc(NC(=O)CCC(=O)O)c(=O)oc2c1,27%,26%,?,28µM*,33%
COc1cccc(CNC(=O)CCc2c(C)c3cc4c(C)c(C)oc4cc3oc2=O)c1,.,.,.,5%,.
CC(C)n1cc(/C=C/c2cc[n+](C)cc2)c2ccccc21,?,72%,100µM*,32µM*,72%
SMILES,EPAC2 agonist,EPAC1 antagonist,EPAC1 ag,USP1-UAF1 inh,EPAC2 antag
O=C(O)c1[nH]c2ccccc2c1C(c1cc(Cl)cc([N+](=O)[O-])c1O)c1c(C(=O)O)[nH]c2ccccc12,-4%,25µM*,-5%,32µM*,-7%
CCOC(=O)c1c(CSc2ccccc2)n(C)c2cc(Br)c(OC)c(O)c12,8%,4%,11%,-24%,-6%
Cc1nc(N2CCOCC2)c2c(C(=O)N(C)Cc3ccccc3)c(C)oc2n1,.,.,.,-14%,.
CC1CCCN(C(=O)c2ccc(CSc3nc4ccncc4n3Cc3ccccc3)cc2)C1 (configuration not stated),.,.,.,-1%,.
CC1=CC(C)(C)N(C(=O)c2ccc(F)cc2)c2cc3c(cc21)OCO3,10%,-20%,11%,-24%,50µM*
CCCCOc1ccc(C(=O)NCCS(=O)(=O)N2CCN(c3ccccc3OC)CC2)cc1,.,.,.,-25%,.
Cc1nc(N)sc1-c1csc(Nc2ncccn2)n1,?,-8%,3%,?,71µM*
O=C(O)CCN1C(=O)/C(=C\c2cccc(Oc3ccccc3)c2)SC1=S,8%,?,3%,?,79µM*
Cc1cc(Br)c2c(c1)[C@](O)(c1cn(C)c3ccccc13)C(=O)N2C,5%,-8%,3%,.,22µM*
Nc1c(C(=O)Nc2ccccc2Cl)c2ccccn2c1C(=O)c1ccccc1,.,.,.,9%,.
C=Cc1ccc(Cn2c(C(=O)O)c(CNCc3ccc(F)cc3)c3ccc(C)cc32)cc1,.,.,.,-17%,.
O=C1/C(=C/c2ccc(O)c(O)c2)Oc2cc(O)ccc21,3%,?,-9%,-20%,-19%
O=C(O)c1ccc(NC2=C(N3CCOCC3)C(=O)c3ccccc3C2=O)cc1,-12%,-20%,-7%,28µM*,1%
CCOC(=O)C1=C(CS(=O)(=O)c2ccc(Br)cc2)NC(=O)NC1c1ccccc1 (configuration not stated),.,.,.,-10%,.
CCOc1cc(/C=C2\C(=N)N3N=C(S(C)(=O)=O)SC3=NC2=O)ccc1OCCOc1cccc(OC)c1,-7%,50µM*,2%,?,-21%
CCOc1ccc2noc3c2c1C(=O)c1ccccc1-3,8%,4%,-11%,-18%,4%
O=C(O)CCc1ccc(-c2ccccc2)n1CC(=O)Nc1ccccc1C(F)(F)F,.,.,.,-14%,.
C=CCn1c(NC(=O)c2ccccc2Cl)c(C#N)c2nc3ccccc3nc21,-1%,?,8%,16µM*,?
CCc1nc2c(OCc3ccc(OC)cc3)cccn2c1N(C)C(=O)c1ccc(OC)cc1,16%,7%,4%,.,?
CCN(CC)c1ccc(/C=C(/C#N)C(=O)NCc2ccccc2)o1,26%,3%,5%,32µM*,14%
COc1ccc(C=NNc2ccc([N+](=O)[O-])cc2S(=O)(=O)Nc2ccccc2C(=O)O)cc1OC,-8%,50µM*,-10%,-11%,-20%
Cn1c(=O)c2c(-c3ccc(Br)cc3)n(CCc3ccccc3)cc2n(C)c1=O,.,.,.,-6%,.
